# Compounds with a hit are over-represented: about 10% of the library has one in this group of screens.
# HP1b binding inh: HTS for Inhibitors of HP1-beta Chromodomain Interactions with Methylated Histone Tails; AlphaScreen HP1-beta / biotin-H3K9me3 peptide binding; 390,000 tested, 0.56% active; Potency, µM (doses to about 114 µM), without a hit: at the top dose activity change, negative = inhibition, actives largely listed as inhibitors; Chromobox protein homolog 1 (Homo sapiens), P83916; note: nearly all actives have a fitted effect of over 70% in size
# Target sequence (P83916 whole entry, looked up): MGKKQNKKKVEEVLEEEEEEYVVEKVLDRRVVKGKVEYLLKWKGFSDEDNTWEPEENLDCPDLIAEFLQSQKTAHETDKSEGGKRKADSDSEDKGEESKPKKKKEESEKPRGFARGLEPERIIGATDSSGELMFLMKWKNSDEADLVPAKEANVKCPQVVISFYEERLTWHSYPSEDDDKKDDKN
#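 Compound inhibition of the preformed complex between 50 nM HP1-beta and 50 nM biotinylated H3K9me3 peptide was read by AlphaScreen. Buffer was PBS pH 7.4 with 0.01% Tween-20. Incubations ran 30 min at room temperature, with 10 ug/mL donor/acceptor beads.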
# G9a block: qHTS Assay for Inhibitors of Histone Lysine Methyltransferase G9a. G9a H3K9 monomethylation, AlphaScreen, 2 h. Potency, µM (series often up to 102 µM), without a hit: at the top dose activity, negative = inhibition, most hits filed as inhibitors. 350,000 tested, 8.8% active; note: % is set by controls: 0 for no effect and ±100 for the full control effect; nearly all actives have a fitted effect of over 75% in size
# Target sequence (Q96KQ7 913-1193 limits assumed): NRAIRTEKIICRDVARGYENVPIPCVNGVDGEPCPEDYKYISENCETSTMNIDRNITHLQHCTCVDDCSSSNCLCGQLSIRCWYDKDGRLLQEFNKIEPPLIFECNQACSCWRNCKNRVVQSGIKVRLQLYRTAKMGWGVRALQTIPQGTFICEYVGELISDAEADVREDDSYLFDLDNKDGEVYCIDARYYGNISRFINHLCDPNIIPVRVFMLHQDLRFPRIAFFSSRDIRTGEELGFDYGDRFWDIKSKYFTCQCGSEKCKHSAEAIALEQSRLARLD
#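 Signal arises when biotinylated H3K9 peptide, once monomethylated, bridges streptavidin donor and antibody-captured acceptor beads. Enzyme at 20 nM was preincubated 15 min with test compounds; peptide 500 nM and SAM 20 uM then reacted for 2 h.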
# JMJD2A Tudor: qHTS Assay for Inhibitors of JMJD2A-Tudor Domain | Lysine-specific demethylase 4A (Homo sapiens), O75164 | AlphaScreen JMJD2A-Tudor / H3K4me3 peptide binding | Potency, µM (highest dose often 114 µM), without a hit: top-dose activity change, negative = inhibition, most hits filed as inhibitors | 390,000 tested, 4.4% active; note: % is set by controls: 0 for no effect and ±100 for the full control effect; nearly all actives have a fitted effect of over 50% in size
# GLS inh: qHTS for Inhibitors of Glutaminase (GLS); 410,000 tested, 0.21% active; Glutaminase kidney isoform, mitochondrial (Homo sapiens), O94925; AID 624170, 2012; GLS enzymatic activity, qHTS titration; Potency, µM (series often up to 45.5 µM), for inactives: at the top dose activity change, negative = inhibition, hits mostly inhibitors; note: % is set by controls: 0 for no effect and ±100 for the full control effect
#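 Glutamate formation by hKGA was monitored fluorometrically using coupled glutamate oxidase, HRP and Amplex Red. Substrate was added as 1 mM L-glutamine solution; incubation was 30 min at RT after an initial read.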
# BAZ2B inh: qHTS Assay for Inhibitors of BAZ2B; Potency, µM (top dose mostly 114 µM), for the others: at the top dose activity change, negative = inhibition, hits mostly inhibitors; Bromodomain adjacent to zinc finger domain protein 2B (Homo sapiens), Q9UIF8; AlphaScreen BAZ2B-H3K14Ac peptide displacement; 360,000 tested, 4.4% active; note: % is set by controls: 0 for no effect and ±100 for the full control effect; nearly all actives have a fitted effect of over 60% in size
#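 Complex of BAZ2B and biotin-H3K14Ac (50 nM apiece) forms over 30 min at RT, then faces library compounds up to 110 uM for another 30 min; AlphaScreen beads added, 20 min dark incubation, luminescence read.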
# The depositor's hits bear a star; ? = inconclusive; nt = no result shown; [ ] = remark or other dose. Calls come from the whole dose curve; as a rule, active = well fitted curve in the direction sought with a large enough effect; inconclusive = small, poorly fitted or top-dose-only effect, or another doubt; inactive = no such curve, though single readings can be large; an effect the other way counts as inactive or inconclusive. Potency is the fitted concentration of half-maximal effect.
SMILES,HP1b binding inh,G9a block,JMJD2A Tudor,GLS inh,BAZ2B inh
CC(/C=N/n1c(-c2ccc(C)cc2)n[nH]c1=S)=C\c1ccco1,?,1.3µM*,?,-13%,-29%
COc1ccc(CCN2Cc3c(cccc3[N+](=O)[O-])C2=O)cc1OC,17%,7%,?,0%,-23%
COc1cccc2cc(C(=O)NCCc3ccccc3)c(=O)oc12,16%,13%[0.501 µM],-12%,-1%,-3%
Cc1cc(C)n(-c2ccc(C(=O)Nc3ccc(N4CCOCC4)cc3)cc2)n1,24%,56µM*,-25%,-6%,-27%
O=C(Nc1cccc2ncccc12)c1ccccc1F,23%,58%,8%,-2%,-16%
COc1cc(C(CCN2CCCC(C)C2)c2c(OC)cc(OC)c3c(C)cc(=O)oc23)cc(OC)c1OC (stereo unspecified),?,nt,-19%,nt,nt
O=C1N(Cc2cccnc2)C[C@@H]2C[C@@H](c3cccc(Oc4ccccc4)c3)N3CCC[C@@]123,22%,13µM*,-35%,-6%,?
Cc1c(C)n(C)c2ccc(C(=O)NCc3cccc(F)c3)cc12,0%,?,?,9%,?
CCc1ccc(-c2nc(CS(=O)CC(=O)NCCc3ccccc3)c(C)o2)cc1 (stereo unspecified),22%,79µM*,-21%,2%,-10%
CCN1C(=S)SC(=O)C1=C1C=C(C)N(CCO)C(C)=C1,-12%,?,-31%,1%,?
CCC(=O)N1N=C(c2ccccc2)CC1c1ccccc1 (stereo unspecified),26%,-9%,2%,-12%,4%
COc1cccc(C(=O)NCCS(=O)(=O)N2CCCCC2)c1,22%,11µM*,-3%,-7%,12%
O=C(NCc1ccc(OC(F)(F)F)cc1)C12CN(Cc3ccccc3)CC1C(c1cccc([N+](=O)[O-])c1)=NO2 (stereo unspecified),-2%,?,-33%,0%,-12%
CCOC(=O)c1cc(C#N)c(SCC(N)=O)[nH]c1=O,31%,13µM*,-13%,2%,-11%
COc1ccc(C2CC(=O)N(Cc3ccc(F)cc3)c3ccccc3S2)cc1OC (stereo unspecified),30%,-20%[59 µM],-15%,7%,-16%
CCN(CC)C(=O)c1sc2nc(-c3ccncc3)[nH]c(=O)c2c1C,38%,26%[59 µM],-5%,-6%,-2%
COc1ccc(N2CCN(CCNC(=O)c3ccc4c(c3)[nH]c(=S)n3c5ccccc5nc43)CC2)cc1,5%,50µM*,?,3%,?
N#C/C(=C(/O)c1ccc(Cl)cc1)c1nc2ccccc2[nH]1,13%,15%,-20%,-3%,-1%
O=C1COc2cc(S(=O)(=O)CCC(=O)N3CCN(c4ccccc4F)CC3)c(Cl)cc2N1,12%,0%[59 µM],-17%,-7%,6%
CCOC(=O)c1cc(-c2ccc(OC)cc2)n(CCC(=O)Nc2ccccc2OC)c1C,28%,-32%[59 µM],28µM*,1%,79µM*
O=C(CCN1CCN(c2ccccc2)CC1)c1ccc(Cl)cc1,33%,28µM*,-22%,16%,-27%
Cc1ccc(C2CC2c2n[nH]c(=S)n2-c2cccc(Cl)c2)cc1 (stereo unspecified),-9%,10µM*,?,11%,-39%
COc1cc(C(C(=O)NC2CCCCC2)N(C(=O)Cc2c[nH]c3ccccc23)c2ccccc2C)cc(OC)c1OC (stereo unspecified),0%,40µM*,-29%,-14%,?
Cc1ccc(CNC(=O)COC(=O)c2ccc(S(=O)(=O)N3CCOCC3)cc2)cc1,9%,nt,-1%,7%,nt
CC(/C=C/c1ccccc1)=N\NC(=S)NC(C)C,?,50µM*,45µM*,-17%,?
SMILES,HP1b binding inh,G9a block,JMJD2A Tudor,GLS inh,BAZ2B inh
COc1ccc(C(=O)N2CCN(c3ncccn3)CC2)cc1,23%,12%,-18%,11%,4%
COC(=O)c1sccc1-c1ccc(C(=O)Nc2ccccc2)o1,19%,?,0%,2%,-27%
COc1ccccc1CNC(=O)CCC1N=C2c3ccccc3N=C(SCc3ccc(Cl)cc3)N2C1=O (stereo unspecified),11%,-17%[59 µM],-5%,5%,-14%
CC(C)(C)n1nnnc1C(c1ccncc1)N1CCN(c2ccc(O)cc2)CC1 (stereo unspecified),?,?,45µM*,?,-10%
Cc1ccccc1N1Cc2ccccc2C1,52%,7.9µM*,-13%,6%,?
O=C(CSc1nc2ccccc2s1)N/N=C/c1ccccc1C(=O)O,41%,-1%,-16%,5%,-9%
CC(CN1CCN(Cc2ccccc2)CC1)c1ccccc1 (stereo unspecified),-8%,22%[0.501 µM],89µM*,4%,-8%
CCc1nc2c(OCc3cccc(Cl)c3)cccn2c1N(C)C(=O)Nc1ccccc1OC,nt,nt,nt,0%,nt
O=C(Oc1cccccc1=O)c1ccccc1,11%,25µM*,-29%,20%,?
Cc1ccc(-c2cc(NC(=O)c3ccccc3Cl)on2)cc1,1%,1%[59 µM],-19%,-9%,-2%
NC(=O)c1ccc(Oc2cccc3cccnc23)c([N+](=O)[O-])c1,21%,24%,-13%,3%,-14%
COc1ccc(NC(=O)C2C3CCC(O3)C2C(=O)O)c(C)c1 (stereo unspecified),33%,16%,-15%,1%,-4%
CC(=C/c1ccccc1)/C=N/n1c(C)n[nH]c1=S,2%,nt,32µM*,-4%,-7%
CN(C(=O)COC(=O)c1n[nH]c2ccccc12)C1CCS(=O)(=O)C1 (stereo unspecified),29%,9%[59 µM],11%,3%,-3%
CC(C(=O)O/N=C(\N)c1ccccn1)c1ccc([N+](=O)[O-])cc1 (stereo unspecified),27%,?,-7%,-2%,56µM*
COc1ccc(-c2cc(=O)[nH]c(=S)[nH]2)cc1,37%,50µM*,-13%,-21%,-36%
O=C(c1ccc2c(c1)CCN2S(=O)(=O)c1ccccc1)N1CCN(c2ccc(F)cc2)CC1,7%,-10%,-33%,9%,-26%
CC1(C)Cc2c(C#N)c(NCCc3ccccc3)nc(-c3ccco3)c2CO1,3%,-25%,37%,-11%,0%
COc1ccc(N2CCN(CCC(=O)c3ccc4ccccc4c3)CC2)cc1,-10%,10µM*,?,11%,?

# Compound activity deposited in PubChem by National Center for Advancing Translational Sciences (NCATS).
